Common to all, as to experiment: qHTS profiling for inhibitors of Plasmodium falciparum proliferation (AID 504749); further: nearly all actives have a fitted effect of over 60% in size
Holding throughout (settings): P. falciparum in erythrocytes, SYBR Green DNA, 72 h; series mostly up to 28.7 µM
Background: Quantitative high-throughput screening tests each substance at several concentrations.

Assay [1] relates to CP194. The method, boiled down: (§1)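 Three-day growth assay of blood-stage parasites in erythrocytes (0.3% parasitemia, 2.5% hematocrit) at 37 C, 5% CO2, quantified by SYBR Green DNA staining after overnight detergent lysis.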
Assay [2] has as its system CP201. The method, boiled down: as §1
Assay [3] has as its system CP203. The method, boiled down:
as §1

For assay [4], the system named is CP211. The method, boiled down: as §1
Assay [5] has as its system CP215. The method, boiled down: as §1
For assay [6], the system named is CP217. The method, boiled down: as §1
Assay [7] has as its system CP237. Summed up: as §1
For assay [8], the system named is CP238. The method, boiled down: as §1
The test system of assay [9] is CP247. The method, boiled down: as §1
Assay [10] has as its system CP250. Summed up: as §1

Structures are written as SMILES. Results filed as inconclusive are left out. Active and inactive are the calls of the source. The call rests on the fitted dose curve; in most records, active means well fitted inhibition curve with a large enough effect; inconclusive means small, poorly fitted or top-dose-only effect; inactive means flat fitted curve, though single readings scatter.
Potency means the concentration at half of the fitted maximal effect.

As for `CCN(CC)CCNC(=O)c1ccc(NC(C)=O)cc1`, the Potency entry in assay [1], in assay [2], in assay [3], in assay [4], in [5] and in assay [6] was “inactive” each time. Further, the Potency result in assay [7], in assay [8], in assay [9] and in assay [10] was “inactive” in each case.

Regarding `O=C(O)CP(=O)(O)O`, the Potency result in assay [1], in [2], in assay [3], in [4], in assay [5] and in [6] was “inactive” in each case. Besides, the Potency entry in assay [7], in assay [8], in assay [9] and in [10] was “inactive” in each case.

On to `Cc1nnc(SCC2=C(C(=O)O)N3C(=O)[C@@H](NC(=O)Cn4cnnn4)[C@H]3SC2)s1`, for which the Potency entry in assay [1], in assay [2], in assay [3], in [4], in assay [5] and in assay [6] was “inactive” each time. Also, the Potency entry in [7], in [8], in assay [9] and in assay [10] was “inactive” in each case.

Consider `Cc1scc2c1N(C(=O)CN1CCN(C)CC1)c1ccccc1NC2=O`, for which the Potency result in assay [1], in assay [2], in assay [3], in [4], in assay [5] and in [6] was “inactive” throughout. The Potency entry in assay [7], in [8], in assay [9] and in assay [10] was “inactive” throughout.

Regarding `CCCOc1ccccc1-c1nc2n[nH]nc2c(=O)[nH]1`, the Potency entry in assay [1], in [2], in [3], in assay [4], in assay [5] and in assay [6] was “inactive” each time. For the same molecule, the Potency result in assay [7], in assay [8], in assay [9] and in [10] was “inactive” throughout.

With `C[N+](C)(C)CCOC(=O)CCC(=O)OCC[N+](C)(C)C`, the Potency result in assay [1], in assay [2], in assay [3], in [4], in assay [5] and in [6] was “inactive” throughout. Also, the Potency entry in [7], in assay [8], in assay [9] and in [10] was “inactive” each time.

Take `O=C(CCNNC(=O)c1ccncc1)NCc1ccccc1`: the Potency result in assay [1], in assay [2], in assay [3], in [4], in [5] and in [6] was “inactive” throughout. The Potency entry in assay [7], in assay [8], in assay [9] and in assay [10] was “inactive” in each case.

Consider `Cc1ccc(=O)n(-c2ccccc2)c1`, for which the Potency entry in assay [1], in assay [2], in assay [3], in [4], in assay [5] and in [6] was “inactive” throughout. The Potency result in assay [7], in assay [8], in assay [9] and in assay [10] was “inactive” in each case.

Consider `COC(=O)[C@@H](N)Cc1ccc(O)c(O)c1`, for which the Potency entry in assay [1], in assay [2], in [3], in [4], in assay [5] and in [6] was “inactive” in each case. The Potency entry in assay [8] was “inactive”.

Regarding `CCn1ccnc1CC1COc2ccccc2O1` (stereo unspecified), the Potency entry in assay [1], in assay [2], in assay [3], in [4], in [5] and in assay [6] was “inactive” throughout. Also, the Potency entry in [7], in assay [8], in assay [9] and in assay [10] was “inactive” in each case.

On to `NCCCNCCSP(=O)(O)O`, for which the Potency entry in assay [1], in assay [2], in assay [3], in assay [4], in assay [5] and in assay [6] was “inactive” throughout. Further, the Potency result in assay [7], in assay [8], in assay [9] and in assay [10] was “inactive” in each case.

Regarding `CCN(CC)CCCN(c1ccccc1)C1Cc2ccccc2C1`, the Potency in assay [1] was 7.57 µM (active); in assay [2], 7.57 µM (active); in assay [3] it was 6.75 µM (active); in assay [4], 12 µM (active); in assay [5] it was 8.49 µM (active); in assay [6], 5.62 µM (active). The Potency in assay [7] was 2.82 µM (active); in [8], 11.2 µM (active); in [9], 8.91 µM (active); in assay [10], 7.94 µM (active).

`O=C(O)CCCCCCCC(=O)O`: the Potency entry in assay [1], in [2], in [3], in [4], in assay [5] and in assay [6] was “inactive” each time. The Potency result in assay [7], in assay [8], in assay [9] and in assay [10] was “inactive” each time.

Consider `Nc1ncn([C@@H]2O[C@H](CO)[C@@H](O)[C@H]2O)c(=O)n1`, for which the Potency entry in assay [1], in [2], in assay [3], in assay [4], in assay [5] and in [6] was “inactive” throughout. The Potency result in assay [7], in assay [8], in assay [9] and in assay [10] was “inactive” throughout.

With `NC(Cc1ccc(Cl)cc1)C(=O)O` (stereo unspecified), the Potency result in [1], in assay [2], in [3], in assay [4], in assay [5] and in assay [6] was “inactive” in each case. The Potency entry in [7], in assay [8], in assay [9] and in [10] was “inactive” each time.

`CCOC(=O)c1cnc2c(cnn2CC)c1NN=C(C)C`: the Potency entry in assay [1], in assay [2], in assay [3], in assay [4], in assay [5] and in [6] was “inactive” each time. Also, the Potency result in assay [7], in assay [8], in assay [9] and in assay [10] was “inactive” throughout.

In the case of `CC(=O)OCC1=C(C(=O)O)N2C(=O)[C@@H](NC(=O)Cc3cccs3)[C@H]2SC1`, the Potency entry in assay [1], in assay [2], in assay [3], in assay [4], in assay [5] and in [6] was “inactive” throughout. Moreover, the Potency entry in assay [7], in [8], in assay [9] and in [10] was “inactive” throughout.

With `CCO/C([O-])=N/c1c[n+](N2CCOCC2)no1`, the Potency entry in [1], in [2], in [3], in [4], in [5] and in [6] was “inactive” in each case. For the same molecule, the Potency result in assay [7], in assay [8], in assay [9] and in [10] was “inactive” in each case.

With `CC(C)NNC(=O)c1ccncc1`, the Potency result in assay [1], in [2], in [3], in assay [4], in assay [5] and in [7] was “inactive” throughout. Further, the Potency result in assay [8], in assay [9] and in [10] was “inactive” each time.

As to `CCNC(=O)N1CCN(CCCC(c2ccc(F)cc2)c2ccc(F)cc2)CC1`, the Potency is 7.57 µM (active) in assay [1]; 7.57 µM (active) in [2]; 6.75 µM (active) in assay [3]; 5.36 µM (active) in assay [4]; 4.26 µM (active) in assay [5]; 1.12 µM (active) in assay [6]. The Potency in [7] was 2.51 µM (active); in assay [8] it was 3.16 µM (active); in assay [9], 1 µM (active); in [10], 1 µM (active).

Source of the values: PubChem BioAssay (NCATS).
